Counter-ions that a name gives are not always drawn. Unmarked numbers belong to inactive results.
Legend:
Conditions in all cases: 20 µM
[1] = system: Salmonella enterica typhimurium; experiment: growth AUC normalised to DMSO control (fraction of control); higher = less growth inhibition, active = hit call of the paper
Outline: (§1)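 Pathogens were passaged twice under anaerobic conditions, then inoculated into pre-reduced mGAM plates at a starting OD578 of 0.01, with compound at 20 μM and 1% DMSO, and sealed with breathable membranes. For Haemophilus parainfluenzae, the medium was supplemented with hemin and NAD. OD578 was read every hour for 24 h in three biological replicates. Growth-curve AUC was calculated by the trapezoidal rule up to the exponential-to-stationary transition and normalised to DMSO controls on the same plate.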

Shigella flexneri = experiment: as above
Outline: as §1

Vibrio cholerae = experiment: as above
Outline: as §1

[2] = system: Yersinia pseudotuberculosis; experiment: as above
Outline: as §1

P. vulgatus RND KO = experiment: growth AUC normalised to DMSO control (median) (fraction of control); higher = less growth inhibition, active = hit call of the paper
Outline: (§2)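 Area under the growth curve, calculated by the trapezoidal rule up to entry into stationary phase, was normalised to vehicle wells on the same plate. Strains had been passaged twice overnight without oxygen and then grown in mGAM in 96-well plates from OD578 0.01, each with an approved-drug library compound at 20 μM in 1% DMSO. OD578 was read hourly over 24 h in an anaerobic incubator, and the median of three biological replicates is given.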

P. vulgatus WT = experiment: as above
Outline: as §2

[3] = system: S. enterica typhimurium WT; experiment: as above
Outline: as §2

[4] = system: S. enterica typhimurium tolC KO; experiment: as above
Outline: as §2
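Throughout, for growth AUC normalised to DMSO control (median): active when median AUC fell below 0.1.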

SMILES | growth AUC normalised to DMSO control [1] | growth AUC normalised to DMSO control (Shigella flexneri) | growth AUC normalised to DMSO control (Vibrio cholerae) | growth AUC normalised to DMSO control [2] | growth AUC normalised to DMSO control (P. vulgatus RND KO) | growth AUC normalised to DMSO control (P. vulgatus WT) | growth AUC normalised to DMSO control [3] | growth AUC normalised to DMSO control [4]
CCOC(=O)[C@@](C)(N)Cc1ccc(O)c(O)c1 [Methyldopate hydrochloride] | 0.999 | 1.04 | 1.06 | 1.02 | 0.964 | 1.02 | 1.01 | 1.02
CCOC(=O)n1ccn(C)c1=S [Carbimazole] | 0.98 | 1 | 0.981 | 0.998 | 0.993 | 1.01 | 0.996 | 1.01
Clc1ccc2nsnc2c1NC1=NCCN1 [Tizanidine hydrochloride] | 0.977 | 0.988 | 0.993 | 1 | 0.992 | 1 | 1.01 | 0.998
CC1(C)S[C@@H]2[C@H](NC(=O)Cc3ccccc3)C(=O)N2[C@H]1C(=O)O [Benzylpenicillin sodium] | 0.0129 (active) | 0.9 | 0.136 (active) | 0.101 (active) | 0.0105 (active) | 0.00991 (active) | 0.0318 (active) | 0.0065 (active)
CCN(CCCCOC(=O)c1ccc(OC)c(OC)c1)C(C)Cc1ccc(OC)cc1 (stereo not given) [Mebeverine hydrochloride] | 1.01 | 1.03 | 1.02 | 1.01 | 1.01 | 1.01 | 1 | 0.934
COc1ccc2c3c1O[C@H]1C[C@@H](O)C=C[C@@]31CCN(C)C2 [Galanthamine hydrobromide] | 0.995 | 0.95 | 0.986 | 1.02 | 0.998 | 1 | 1 | 0.995
COc1ccccc1N1CCN(CC(O)COc2cccc3ccccc23)CC1 (stereo not given) [Naftopidil dihydrochloride] | 1.01 | 1 | 0.894 | 0.991 | 0.933 | 0.971 | 1.01 | 0.914
Nc1nc(O)c2ncn(CCC(CO)CO)c2n1 [Penciclovir] | 1.01 | 1.01 | 1.06 | 1.02 | 1.02 | 1.03 | 1 | 0.997
CCOC(=O)NNc1nncc2ccccc12 [Todralazine hydrochloride] | 1.01 | 1.01 | 0.99 | 1.01 | 1.01 | 0.999 | 1.01 | 1.02
CN1CCc2c(c3ccccc3n2Cc2ccccc2)C1 [Mebhydroline 1,5-naphtalenedisulfonate] | 0.985 | 0.96 | 0.922 | 0.702 | 0.948 | 0.971 | 0.979 | 0.977
COc1ccc2[nH]cc(CCNC(C)=O)c2c1 [Melatonin] | 0.987 | 0.972 | 0.997 | 0.992 | 0.988 | 1 | 0.996 | 0.996
NC(=O)c1ncn([C@@H]2O[C@H](CO)[C@@H](O)[C@H]2O)n1 [Ribavirin] | 0.995 | 0.949 | 0.983 | 0.952 | 0.987 | 1 | 0.98 | 0.988
c1ccc(CN(CC2=NCCN2)c2ccccc2)cc1 [Antazoline hydrochloride] | 0.999 | 1.01 | 1.01 | 1 | 1.03 | 1.05 | 0.996 | 1
O=C(O)c1cc(=O)c2c(OCC(O)COc3cccc4oc(C(=O)O)cc(=O)c34)cccc2o1 [Cromolyn disodium salt] | 0.98 | 0.995 | 1 | 1 | 1.03 | 1.03 | 1.02 | 0.996
O=C1c2c(O)cccc2Cc2cccc(O)c21 [Anthralin] | 1.02 | 0.987 | 1.03 | 1.02 | 0.861 | 0.834 | 0.989 | 0.985

Reference: the supplement of paper PMC12350171
